Experimental data from PubChem BioAssay AID1159580 (chemical genetic matrix, 2015).
Out of some 5,500 compounds screened, about 2,000 (36%) were called active. Another 18% or so got no clear call; they are omitted. Cut-off read from the data, not from the text of the source: active = normalized growth mostly below about 0.91 (no sharp cut-off); inconclusive = no clear call, values can overlap the other calls; inactive = mostly above about 0.92. This is one part of the list.

Assay: chemical genetic growth profiling, strain panel (AID 1159580);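 note: tested at 20 µM; growth read once vehicle control cultures reached saturation at 30 °C; 1 = growth at the plate median or of vehicle wells; lower values mean less growth of the strain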
Conditions: growth OD

Measured: normalized growth

CCCCC[C@H](CC(=O)NO)C(=O)N[C@H](C(=O)N1CCC[C@H]1CO)C(C)C
inactive: S. cerevisiae deletion strains, locus YJR043C, strain POL32, stronger effect = lower value 0.978 | S. cerevisiae deletion strains, locus YJR066W, strain TOR1, stronger effect = lower value 0.934 | S. cerevisiae deletion strains, locus YJR075W, strain HOC1, stronger effect = lower value 1.04 | S. cerevisiae deletion strains, locus YKL009W, strain mrt4, stronger effect = lower value 1.03 | S. cerevisiae deletion strains, locus YKL068W, stronger effect = lower value 1.01 | S. cerevisiae deletion strains, locus YKL085W, strain MDH1 (second series), stronger effect = lower value 1.02 | S. cerevisiae deletion strains, locus YKL085W, strain MDH1, stronger effect = lower value 1.02 | S. cerevisiae deletion strains, locus YKL160W, strain elf1, stronger effect = lower value 1.01 | S. cerevisiae deletion strains, locus YKL190W, strain CNB1, stronger effect = lower value 1.01 | S. cerevisiae deletion strains, locus YKR001C, strain vps1, stronger effect = lower value 1.02 | S. cerevisiae deletion strains, locus YKR026C, strain gcn3, stronger effect = lower value 1.01 | S. cerevisiae deletion strains, locus YKR091W, strain srl3, stronger effect = lower value 1.02 | S. cerevisiae deletion strains, locus YLL001W, strain dnm1, stronger effect = lower value 1.01 | S. cerevisiae deletion strains, locus YLL026W, stronger effect = lower value 1.02 | S. cerevisiae deletion strains, locus YLL041C, strain sdh2, stronger effect = lower value 1.01 | S. cerevisiae deletion strains, locus YLR027C, strain aat2, stronger effect = lower value 1.01 | S. cerevisiae deletion strains, locus YLR039C, strain RIC1, stronger effect = lower value 0.947 | S. cerevisiae deletion strains, locus YLR058C, strain SHM2, stronger effect = lower value 1.01 | S. cerevisiae deletion strains, locus YLR102C, strain apc9, stronger effect = lower value 1.02 | S. cerevisiae deletion strains, locus YLR113W, strain HOG1, stronger effect = lower value 0.972 | S. cerevisiae deletion strains, locus YLR221C, strain rsa3, stronger effect = lower value 1.01 | S. cerevisiae deletion strains, locus YLR258W, strain gsy2, stronger effect = lower value 1.02 | S. cerevisiae deletion strains, locus YLR262C, strain YPT6 (second series), stronger effect = lower value 1.02 | S. cerevisiae deletion strains, locus YLR262C, strain YPT6, stronger effect = lower value 0.938 | S. cerevisiae deletion strains, locus YLR268W, strain sec22, stronger effect = lower value 1.03 | S. cerevisiae deletion strains, locus YLR320W, strain mms22, stronger effect = lower value 1.04 | S. cerevisiae deletion strains, locus YLR330W, strain CHS5, stronger effect = lower value 1.02 | S. cerevisiae deletion strains, locus YLR342W, strain FKS1 (second series), stronger effect = lower value 0.961 | S. cerevisiae deletion strains, locus YLR342W, strain FKS1, stronger effect = lower value 1.02 | S. cerevisiae deletion strains, locus YLR357W, strain rsc2, stronger effect = lower value 1.05 | S. cerevisiae deletion strains, locus YLR370C, strain arc18, stronger effect = lower value 1.01 | S. cerevisiae deletion strains, locus YLR371W, strain rom2, stronger effect = lower value 1.04 | S. cerevisiae deletion strains, locus YLR384C, strain iki3, stronger effect = lower value 1.02 | S. cerevisiae deletion strains, locus YLR418C, strain cdc73, stronger effect = lower value 1.02 | S. cerevisiae deletion strains, locus YML016C, strain PPZ1, stronger effect = lower value 1.02 | S. cerevisiae deletion strains, locus YML032C, strain rad52, stronger effect = lower value 1.01 | S. cerevisiae deletion strains, locus YML120C, strain ndi1, stronger effect = lower value 1.02 | S. cerevisiae deletion strains, locus YML124C, strain tub3, stronger effect = lower value 1 | S. cerevisiae deletion strains, locus YMR058W, strain fet3, stronger effect = lower value 1.01 | S. cerevisiae deletion strains, locus YMR078C, strain ctf18, stronger effect = lower value 1.02 | S. cerevisiae deletion strains, locus YMR125W, strain sto1, stronger effect = lower value 1.03 | S. cerevisiae deletion strains, locus YMR129W, stronger effect = lower value 1.01 | S. cerevisiae deletion strains, locus YMR205C, strain PFK2, stronger effect = lower value 1.04 | S. cerevisiae deletion strains, locus YMR223W, strain ubp8, stronger effect = lower value 1.02 | S. cerevisiae deletion strains, locus YMR231W, strain pep5, stronger effect = lower value 1.01 | S. cerevisiae deletion strains, locus YMR263W, strain SAP30, stronger effect = lower value 1.03 | S. cerevisiae deletion strains, locus YMR307W, strain GAS1, stronger effect = lower value 1.03 | S. cerevisiae deletion strains, locus YNL067W, strain RPL9B, stronger effect = lower value 1.04 | S. cerevisiae deletion strains, locus YNL071W, strain lat1, stronger effect = lower value 1 | S. cerevisiae deletion strains, locus YNL153C, strain GIM3, stronger effect = lower value 1.04 | S. cerevisiae deletion strains, locus YNL183C, strain NPR1, stronger effect = lower value 0.942 | S. cerevisiae deletion strains, locus YNL209W, strain ssb2, stronger effect = lower value 1.01 | S. cerevisiae deletion strains, locus YNL233W, strain BNI4, stronger effect = lower value 1.03 | S. cerevisiae deletion strains, locus YNL248C, strain rpa49, stronger effect = lower value 1 | S. cerevisiae deletion strains, locus YNL250W, strain rad50, stronger effect = lower value 1.02 | S. cerevisiae deletion strains, locus YNL271C, strain bni1, stronger effect = lower value 1.02 | S. cerevisiae deletion strains, locus YNL298W, strain CLA4, stronger effect = lower value 1.01 | S. cerevisiae deletion strains, locus YNL307C, strain MCK1, stronger effect = lower value 1.02 | S. cerevisiae deletion strains, locus YNL322C, strain KRE1 (second series), stronger effect = lower value 1.03 | S. cerevisiae deletion strains, locus YNR049C, strain mso1, stronger effect = lower value 1.02 | S. cerevisiae deletion strains, locus YNR052C, strain pop2, stronger effect = lower value 1.02 | S. cerevisiae deletion strains, locus YOL012C, strain htz1 1.13 | S. cerevisiae deletion strains, locus YOL147C, strain pex11, stronger effect = lower value 1.02 | S. cerevisiae deletion strains, locus YOR001W, strain rrp6, stronger effect = lower value 1 | S. cerevisiae deletion strains, locus YOR061W, strain CKA2, stronger effect = lower value 1 | S. cerevisiae deletion strains, locus YOR069W, strain VPS5, stronger effect = lower value 1.01 | S. cerevisiae deletion strains, locus YOR070C, strain gyp1, stronger effect = lower value 1 | S. cerevisiae deletion strains, locus YOR080W, strain dia2, stronger effect = lower value 1.03 | S. cerevisiae deletion strains, locus YOR083W, strain WHI5, stronger effect = lower value 1.02 | S. cerevisiae deletion strains, locus YOR106W, strain vam3, stronger effect = lower value 1.01 | S. cerevisiae deletion strains, locus YOR136W, strain idh2, stronger effect = lower value 1.03 | S. cerevisiae deletion strains, locus YOR144C, strain elg1, stronger effect = lower value 1.02 | S. cerevisiae deletion strains, locus YOR184W, strain ser1, stronger effect = lower value 1.01 | S. cerevisiae deletion strains, locus YOR231W, strain MKK1, stronger effect = lower value 0.989 | S. cerevisiae deletion strains, locus YOR265W, strain rbl2, stronger effect = lower value 1.01 | S. cerevisiae deletion strains, locus YOR270C, strain vph1, stronger effect = lower value 1.01 | S. cerevisiae deletion strains, locus YOR290C, strain snf2, stronger effect = lower value 1.02 | S. cerevisiae deletion strains, locus YOR316C, strain cot1, stronger effect = lower value 1.01 | S. cerevisiae deletion strains, locus YPL051W, strain arl3, stronger effect = lower value 1.02 | S. cerevisiae deletion strains, locus YPL078C, strain atp4, stronger effect = lower value 1.02 | S. cerevisiae deletion strains, locus YPL106C, strain sse1, stronger effect = lower value 1.03 | S. cerevisiae deletion strains, locus YPL240C, strain hsp82, stronger effect = lower value 1.01 | S. cerevisiae deletion strains, locus YPL256C, strain CLN2, stronger effect = lower value 0.941 | S. cerevisiae deletion strains, locus YPR119W, strain clb2, stronger effect = lower value 1.01 | S. cerevisiae deletion strains, locus YPR141C, strain kar3, stronger effect = lower value 1.02 | S. cerevisiae deletion strains, locus YPR163C, strain tif3, stronger effect = lower value 1.02 | S. cerevisiae deletion strains, locus YPR167C, strain met16, stronger effect = lower value 1.03 | S. cerevisiae deletion strains, strain wtn01, stronger effect = lower value 1.01 | S. cerevisiae strains, strain wild type, stronger effect = lower value 1.01
